Measured values as given in PubChem BioAssay (NCI).
About 83,000 compounds went through this panel and 20% of them were active in at least one assay; those are over-represented in the sample as a whole.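 Values shown are percent growth following 48 h exposure of cells in 96-well plates to a single concentration of compound; below 10 was considered active.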 A number with no mark means an inactive call. Active and inactive are the calls of the source.

Assays:
Test in all cases: NCI-60 one-dose screen, 48 h (100 = growth as untreated, 0 = no growth, -100 = all killed)
Details in all cases: 10 µM unless noted
SK-MEL-2 melanoma = system: SK-MEL-2 melanoma
SN12C renal = system: SN12C renal
UO-31 renal = system: UO-31 renal
TK-10 renal = system: TK-10 renal
ACHN renal = system: ACHN renal
CAKI-1 renal = system: CAKI-1 renal
A498 renal = system: A498 renal
MOLT-4 leukemia = system: MOLT-4 leukemia
SR leukemia = system: SR leukemia
RPMI-8226 leukemia = system: RPMI-8226 leukemia
OVCAR-8 ovarian = system: OVCAR-8 ovarian
OVCAR-5 ovarian = system: OVCAR-5 ovarian
OVCAR-4 ovarian = system: OVCAR-4 ovarian
SK-OV-3 ovarian = system: SK-OV-3 ovarian
IGROV1 ovarian = system: IGROV1 ovarian
OVCAR-3 ovarian = system: OVCAR-3 ovarian
HS 578T breast = system: HS 578T breast
NCI/ADR-RES ovarian = system: NCI/ADR-RES ovarian
CCRF-CEM leukemia = system: CCRF-CEM leukemia
EKVX NSCLC = system: EKVX NSCLC

| Compound | growth (SK-MEL-2 melanoma) [%] | growth (SN12C renal) [%] | growth (UO-31 renal) | growth (TK-10 renal) | growth (ACHN renal) [%] | growth (CAKI-1 renal) [%] | growth (A498 renal) | growth (MOLT-4 leukemia) | growth (SR leukemia) | growth (RPMI-8226 leukemia) | growth (OVCAR-8 ovarian) [%] | growth (OVCAR-5 ovarian) [%] | growth (OVCAR-4 ovarian) | growth (SK-OV-3 ovarian) | growth (IGROV1 ovarian) [%] | growth (OVCAR-3 ovarian) | growth (HS 578T breast) [%] | growth (NCI/ADR-RES ovarian) | growth (CCRF-CEM leukemia) [%] | growth (EKVX NSCLC) [%] |
| --- | --- | --- | --- | --- | --- | --- | --- | --- | --- | --- | --- | --- | --- | --- | --- | --- | --- | --- | --- | --- |
| COc1ccc(/C(=C\c2ccc3c(c2)OCO3)C(=O)Nc2nc3ccccc3s2)cc1OC | 92.6 | 102 | -6.51% (active) | 96.6% | 97.7 | 79 | 78.8% | 74.4% | 69.8% | 78.2% | 86.8 | 93.7 | 92.2% | 102% | 101 | 97% | 95 | 98.1% |  |  |
| Cc1nn(-c2ccc(Br)cc2)c2nc3[nH]c(=O)[nH]c(=O)c3nc12 | 111 | 109 | 94.2% | 144% | 106 | 92.2 | 84.3% | 116% | 114% | 121% | 111 | 112 | 103% | 110% |  | 117% | 104 | 107% | 118 |  |
| COc1cccc(NC(=O)c2sc3nc4c(cc3c2N)C(=O)CCC4)c1 | 25.3 | 35.3 | 52.3% | 84.2% | 42.5 | 55.2 | -3.03% (active) |  | 3.01% (active) | 0.464% (active) |  | 50 | 58.9% | -2.7% (active) | 49.2 | -2.17% (active) |  | -31.2% (active) |  |  |
| C[C@@H](C(=O)O)c1ccc2c3cc(Cl)ccc3n(Cc3cc(=O)oc4ccc(Cl)cc34)c2c1 | 101 |  |  | 116% |  |  | 102% | 101% | 94.7% | 109% | 105 | 97.3 | 98.9% | 96.9% | 74.2 | 98.7% | 101 | 98.3% | 105 | 97 |
| COc1ccc(-c2cc(/C=C/C(=O)c3ccc(OC)c(OC)c3)[nH]n2)cc1 | 69.2 | 17.6 | 36.4% | 31.4% | 29.8 | 62.8 | -4.05% (active) |  | -32.7% (active) | -48.4% (active) |  | 48.5 | 32.7% | 49.3% | 61 | -14.6% (active) |  | -0.366% (active) |  |  |
| COc1ccc(-c2n/c(=C\c3c(O)[nH]c4ccc(OC)cc34)cc3c2=Nc2ccccc2-3)cc1 | 96.6 | 89.4 | 73.6% | -10.8% (active) | 102 | 103 | 87.2% | -35.4% (active) | 7.13% (active) | -38.5% (active) | 11.8 | 135 | -42.1% (active) | 114% | 98.3 | -57.5% (active) | 26.1 | 4.41% (active) |  |  |
| COC(=O)[C@@H]1[C@H]2C[C@H]3c4[nH]c5cc(OC)ccc5c4CCN3C[C@@H]2C[C@H](OC(=O)/C=C/c2ccnc(OC)c2)[C@H]1OC | 106 | 99.2 | 67.5% | 87.3% | 66.1 |  | 79.4% | 75.9% | 73.1% | 69.6% | 88.4 | 102 |  | 96% | 83.2 | 90.3% | 90.9 | 81.6% | 93.7 |  |
| NC1(N)C=CC2=C(C=C1)C1(N)C3=C(C=CC(N)(N)C=C3)N2C2(N)C3=C(C=CC(N)(N)C=C3)N1C1=C2C=CC(N)(N)C=C1 | 103 | 82.2 | 59.9% | 119% | 83.5 | 70.8 | 88.3% | 32.6% | 79.2% | 18.6% | 90.5 | 105 | 90.7% | 102% | 94.8 | 97.8% | 81.6 | 82.9% |  |  |
| COc1ccc(/C=C2\N=C(c3ccccc3)N(c3cc(OC)c(OC)cc3C(=O)N3N=C(C)CC3=O)C2=O)cc1 | 91.1 | 93.7 | 68.9% | 113% | 93.2 | 92.3 | 50.8% | 57.9% | 92.1% | 47.7% | 89.4 | 103 | 101% | 99.3% | 99.8 | 105% | 91.7 | 78.6% |  |  |
